Assay outcomes as filed in PubChem BioAssay.
VACV Venus inh – inhibitors of vaccinia virus (Venus reporter) | 0.46% of 330,000 active | Vaccinia virus Venus reporter expression, fluorescence | Potency, µM (top dose mostly 36.5 µM), without a hit: top-dose activity change, negative = inhibition, most hits filed as inhibitors; calls by dose curve; tested in A549 cells; also: nearly all actives have a fitted effect of over 30% in size
Lassa entry inh – Lassa virus entry inhibition; Lassa virus pseudotype entry inhibition, cell reporter; Potency, µM (series often up to 37.9 µM), for inactives: at the top dose activity change, negative = inhibition, usual class: inhibitors; 1.2% of 300,000 active; AID 540256; calls by dose curve; tested in HEK293 cells; also: nearly all actives have a fitted effect of over 50% in size
FMDV antiviral – foot and mouth disease virus antiviral activity; FMDV antiviral cell-based qHTS; Potency, µM (doses to about 57.9 µM), for inactives: at the highest dose activity change, negative = inhibition, most hits filed as inhibitors; 1.2% of 410,000 active; AID 1159524; calls by dose curve; tested in HEK293T cells; also: read-out not given here; nearly all actives have a fitted effect of over 45% in size
MARV entry inh – Marburg virus entry inhibition | Potency, µM (series often up to 37.8 µM), without a hit: at the top dose activity change, negative = inhibition, hits mostly inhibitors | 1.8% of 300,000 active | AID 540276 | Marburg virus pseudotyped entry inhibition, cell reporter; calls by dose curve; tested in HEK293 cells
Sm TGR inh – inhibitors of Schistosoma mansoni thioredoxin glutathione reductase; purified TGR, DTNB reduction, TNB absorbance 405 nm; Potency, µM (top dose mostly 114 µM), for inactives: at the top dose activity change, negative = inhibition, hits mostly inhibitors; 3% of 360,000 active; AID 485364; active = well fitted inhibition curve with a large enough effect; inconclusive = small, poorly fitted or top-dose-only effect; inactive = no such curve, though single readings can be large or run the other way; also: nearly all actives have a fitted effect of over 60% in size
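First, TGR (20 nM dispensed) and NADPH were mixed with compound. Second, a 15 min room-temperature incubation followed. Third, further NADPH and then DTNB were added to start the reaction. Finally, TNB absorbance was monitored kinetically.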
Vaccinia mCherry – vaccinia inhibition (mCherry reporter); Vaccinia virus mCherry reporter infection, fluorescence; Potency, µM (doses to about 36.5 µM), for inactives: at the highest dose activity change, negative = inhibition, actives largely listed as inhibitors; 0.63% of 310,000 active; AID 720579; calls by dose curve; tested in A549 cells; also: nearly all actives have a fitted effect of over 35% in size
* marks the source's active call; other numbers are inactive results; i = inactive; ? = inconclusive; . = not tested or not shown; [ ] = dose if it differs, or a comment. Only some compounds are listed: those with a hit (about 5.4% of all), similar ones and a draw of the others. % is scaled to controls: 0 for no effect and ±100 for the full control effect; potency is read from the fitted curve at half-maximal effect.

SMILES	VACV Venus inh	Lassa entry inh	FMDV antiviral	MARV entry inh	Sm TGR inh	Vaccinia mCherry
Cc1cc(C)cc(NS(=O)(=O)c2ccc3c(c2)NC(=O)C(C)S3)c1 (configuration not stated)	-11%	22%[46.1 µM]	46%	.	-1%	-13%
COc1ccc2cc(C(=O)/C=C/c3cc(OC)c(OC)c(OC)c3)ccc2c1	-13%	-30%[46.1 µM]	-10%	?	-14%	-17%
O=C1C(Cl)=C(NCCN2CCCCC2)C(=O)c2ccccc21	.	.	40µM*	.	22µM*	.
O=C(Nc1ccccc1NC(=O)NC1CCCCC1)NC1CCCCC1	.	13µM*	54%	4.6µM*	0%	.
COc1ccccc1CNc1ccnc(-c2ccc(C(=O)N(C)C)cc2)n1	.	.	1%	.	.	.
O=C(/C=C/c1ccco1)Nc1cccnc1Cl	.	.	47%	.	5.6µM*	.
O=C(c1ccc2c3n(nc2c1)-c1ccc(Cl)cc1CO3)N1CCCCC1	-18%	.	71%	.	0%	-28%
COc1cc(Cl)c(NS(=O)(=O)c2ccc(-c3coc(C)n3)cc2)c(OC)c1	-10%	11%[46.1 µM]	?	.	-1%	-23%
Cc1c(Cl)cccc1NC(=O)NCc1ccccn1	.	.	29%	.	40µM*	.
CCC(NC(=O)CCl)c1ccc(C)cc1 (configuration not stated)	-8%	?	?	?	?	-21%
COc1cc(OC)cc(C(=O)Nc2ccc3nc4c(c(Nc5ccc(OC)c(OC)c5)c3c2)CCCC4)c1	?	?	?	2.5µM*	-11%	?
Cc1sc2ncnc(N3CCC(C(=O)Nc4ccc(Cl)c(Cl)c4)CC3)c2c1C	.	.	?	.	-3%	.
CCOc1ccc(C(=O)Nc2cccc(C(=O)O)c2)cc1Cl	-3%	?	8.9µM*	?	15%	i
CCOc1ccccc1NC(=O)C(Cc1ccccc1)NS(=O)(=O)c1ccc2c(c1)oc(=O)n2C (configuration not stated)	4%	7%[46.1 µM]	4%	4%[46.1 µM]	-15%	-6%
COc1ccc(NC(=O)CN2C(=O)COc3ccc(S(=O)(=O)N4CCCCC4)cc32)cc1Cl	-5%	-18%[46.1 µM]	8%	.	2%	-1%
c1ccc(Nc2cccc(Nc3ccccc3)c2)cc1	-24%	?	20%	?	35µM*	?
CN(C)c1ccc(/C=C/c2cc[n+](C)c3ccc4ccccc4c23)cc1	?	.	.	.	.	37%
COc1ccc(-c2nc(CS(=O)CC(=O)NC3CCCCCC3)c(C)o2)cc1 (configuration not stated)	-10%	0%[46.1 µM]	33%	-26%[46.1 µM]	40µM*	-16%
N#CC(C#N)=Cc1ccc(NC(=O)c2ccc(Br)cc2)cc1	-2%	5%	11%	1%[46.1 µM]	2.5µM*	i
Cc1cc(Cl)cc(C)c1OCCn1ccnc1	14%	3.5µM*	-22%	1.3µM*	23%	-22%
CCOc1ccc(CCNC(=O)c2c3c(nc4ccccc24)C(=O)N(C2CCCCC2)C3)cc1	-17%	-23%[46.1 µM]	-3%	.	-8%	i
CN(C)c1ccc(NC(=O)CSC2=Nc3ccccc3C3=NC(CCC(=O)NCc4cccs4)C(=O)N23)cc1 (configuration not stated)	-19%	-2%[46.1 µM]	0%	.	-2%	i
CC(=O)Nc1ccc(CNc2nc(NC(C)C)nc3cc(-c4ccccc4)sc23)cc1	11µM*	.	46%	.	.	?
O=C(/C=C/Nc1ccccc1F)c1cccs1	-10%	1.4µM*	13µM*	6.3µM*	-15%	-13%
O=C(NC(=S)Nc1cccc2ncccc12)c1cccs1	.	.	?	.	4µM*	.
SMILES	VACV Venus inh	Lassa entry inh	FMDV antiviral	MARV entry inh	Sm TGR inh	Vaccinia mCherry
COc1ccc(/C=N/OCC(=O)NC(c2ccccc2)c2ccccc2)c(OC)c1	-28%	2.2µM*	?	?	0%	-12%
Cc1ccccc1/C=N/Nc1ccnc2cc(Cl)ccc12	?	?	?	?	-1%	?
CCn1c(/C=C/N(C(C)=O)c2ccccc2)[n+](CC)c2ccc(Cl)cc21	-1%	-3%	-7%	-14%	1%	i
COc1cc(N2Cc3ccccc3C2)ccc1C=O	-7%	?	?	7.9µM*	?	-1%
CCOC(=O)N1CCN(c2cc(NCCC(=O)O)c3c4c(onc24)-c2ccccc2C3=O)CC1	429%	-14%	0%	-4%	?	44%
O=C1/C(=C\c2cc(Br)cc(Br)c2O)SC(=S)N1Cc1ccccc1	56%	?	?	25%	40µM*	8%
CCc1ccc2ncc3c(-c4ccc(C)cc4)nn(CC(=O)Nc4ccc(C)cc4)c3c2c1	1%	-26%[46.1 µM]	6%	.	-2%	-4%
COc1cc2c(cc1OC)C1O[C@](c3ccsc3)(C2)Oc2cc(C)n(Cc3ccccc3)c(=O)c21	.	.	.	-14%[14.2 µM]	?	.
O=C(/C=C/c1ccco1)NC1CCCC1	-2%	-24%	8%	19%[46.1 µM]	4.5µM*	3%
N.N.N.N.N.N.N.N.N.N.N.N.N.N.O.O.[Ru+4].[Ru+5].[Ru+5]	.	-26%	.	?	.	.
COc1cc2c(cc1OC)C1=C(C#N)CCC(=NC(=O)c3ccco3)N1CC2	-14%	1%	9%	1%[46.1 µM]	.	-17%
COc1ccc(-c2cc(C(F)(F)F)n3ncc(C(=O)NCc4ccco4)c3n2)cc1	-5%	-2%	-9%	8%	45µM*	.
NS(=O)(=O)c1ccc(NC(=O)c2nc(S(=O)(=O)Cc3ccccc3F)ncc2Cl)cc1	-9%	.	.	.	.	21%
O=C(CN1CCOCC1)N/N=C/c1ccco1	1%	15%	12%	?	-9%	9%
COc1ccccc1NC(=O)CSc1oc(-c2ccccc2)nc1S(=O)(=O)c1ccccc1	?	-28%[46.1 µM]	-15%	?	-6%	-27%
CN(C)c1cccc2c(C=C(C#N)C#N)ccc(N(C)C)c12	-2%	0%	-22%	?	25µM*	2%
Oc1c(C(c2ccccc2Cl)N2CCCC2)sc2nc(-c3ccco3)nn12 (configuration not stated)	-14%	7%[46.1 µM]	0%	.	54%	-17%
COC(=O)c1ccc(OC(=O)CS(=O)c2ccccc2[N+](=O)[O-])cc1 (configuration not stated)	-2%	8%	5%	2%[46.1 µM]	22µM*	-21%
CC(/C=N/NC(=O)c1nnn(-c2nonc2N)c1CN(C)C)=C\c1ccco1	-12%	11%[46.1 µM]	4%	-3%[46.1 µM]	45µM*	-16%
O=[N+]([O-])c1cc(CN2CCOCC2)c2cccnc2c1O	-7%	-29%	-7%	-21%[46.1 µM]	35µM*	-7%
CCCCNC(=O)c1c(-c2ccccc2)c(-c2ccccc2)nn(C)c1=O	-5%	?	-22%	19%[46.1 µM]	0%	4%
